Compounds with a hit are over-represented: about 3.8% of the library has one in this group of screens.
PAFAH1B2 inh = inhibitors of human PAFAH1B2; P68402; recombinant PAFAH1B2, FP-rhodamine activity probe, fluorescence polarization; inhibition, % at 3.39 µM; 1.2% of 340,000 active; AID 492953;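 active = inhibition above the mean of all tested compounds plus 3 SD, cut at about 24% in these data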;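 also: 0% = enzyme with DMSO and 100% = wells lacking PAFAH1B2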
Target sequence (P68402 whole entry, looked up): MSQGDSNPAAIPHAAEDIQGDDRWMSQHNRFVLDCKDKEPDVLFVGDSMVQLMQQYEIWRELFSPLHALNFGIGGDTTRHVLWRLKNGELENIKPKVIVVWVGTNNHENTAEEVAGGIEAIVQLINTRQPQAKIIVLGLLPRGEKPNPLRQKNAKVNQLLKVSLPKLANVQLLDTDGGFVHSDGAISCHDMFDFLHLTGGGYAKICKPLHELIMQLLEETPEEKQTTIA
pPAFAH inh = pPAFAH (human) enzyme inhibition. recombinant pPAFAH, FP-rhodamine probe fluorescence polarization. inhibition, % at 3.39 µM. 1.5% of 330,000 active. AID 463082;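 active = inhibition above the mean inhibition across the screen plus 3 SD, cut at about 25% in these data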;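 also: inhibitors block binding of the rhodamine activity-based probe so polarization drops; 0% = enzyme with DMSO and 100% = wells lacking pPAFAH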
PAFAH1B3 FP inh = inhibitors of human PAFAH1B3; Q15102; recombinant PAFAH1B3, FP-rhodamine probe, fluorescence polarization; inhibition, % at 3.39 µM; 0.28% of 340,000 active; AID 492972;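 active = inhibition above the screen-wide average of all tested compounds plus 3 SD, cut at about 25% in these data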;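 also: 0% = enzyme with DMSO only and 100% = wells lacking PAFAH1B3 protein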
Target sequence (Q15102 whole entry, looked up): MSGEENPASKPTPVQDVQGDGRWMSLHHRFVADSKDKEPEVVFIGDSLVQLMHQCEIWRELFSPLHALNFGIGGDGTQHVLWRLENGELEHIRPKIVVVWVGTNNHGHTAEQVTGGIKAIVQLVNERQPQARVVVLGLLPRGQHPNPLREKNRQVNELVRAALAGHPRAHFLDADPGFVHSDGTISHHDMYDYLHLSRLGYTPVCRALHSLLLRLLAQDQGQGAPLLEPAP
PAFAH2 inh = PAFAH2 (human) inhibition | 0.99% of 340,000 active | Q99487 | recombinant PAFAH2, FP-rhodamine activity probe, fluorescence polarization | inhibition, % at 3.39 µM;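 active = inhibition above the mean over all tested compounds plus 3 SD, cut at about 30% in these data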;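 also: inhibitors block probe labeling of enzyme so polarization drops; 0% = enzyme with DMSO and 100% = wells lacking PAFAH2 protein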
Pemphigus Ab inh = blocks pemphigus antibody binding to human desmoglein-3; P32926; binding (percent of control), % at 10 µM; 0.48% of 310,000 active; AID 588358; DSG3-coupled beads, scFv-anti-DSG3-GFP binding, flow cytometry; stronger effect = lower value;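 active = binding more than 3 SD below its plate's average and above zero; inconclusive = below that plate limit but binding exactly zero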;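 also: hits lower antibody fragment binding to DSG3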
M18AAP inhibitor = PfM18AAP enzyme inhibition. inhibition, % at 7.35 µM. AID 1822. 1.2% of 290,000 active. recombinant PfM18AAP, H-Glu-NHMec fluorogenic cleavage;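 active = inhibition above the campaign mean inhibition over all tested compounds plus 3 SD, cut at about 28% in these data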;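 also: 0% = plate median of test compound wells and 100% = 2 mM ZnCl2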
pPAFAH FP conf = pPAFAH (human) inhibition, confirmed; shares compounds with pPAFAH inh; recombinant pPAFAH, FP-Rh probe fluorescence polarization; inhibition, % at 3.39 µM; 72% of 2,300 active; AID 463230;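 active = mean inhibition of the triplicate above the hit cutoff set for the earlier primary screen, cut at about 25% in these data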;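 also: 0% = enzyme with DMSO and 100% = wells lacking pPAFAH enzyme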
Starred values were filed as active, the others as inactive; ? = inconclusive; / = not tested or not shown.

SMILES | PAFAH1B2 inh | pPAFAH inh | PAFAH1B3 FP inh | PAFAH2 inh | Pemphigus Ab inh | M18AAP inhibitor | pPAFAH FP conf
Cc1ccc(-c2cc(C(=O)N3CCN(c4ccccc4O)CC3)c3ccccc3n2)o1 | 1.3 | 65.5* | 3.4 | 4.2 | 107.7 | 17.5 | -1.5
COc1ccccc1OCc1nnc(SCC(=O)Nc2ccc(N3CCOCC3)cc2)n1C | -4.5 | -2.3 | 10.1 | 3.3 | 129.2 | -0.1 | /
O=C(NCCO)c1ccc2nc(-c3ccco3)c(-c3ccco3)nc2c1 | 18.9 | 39.3* | 40.5* | 31.1* | 73.5 | 20.9 | 10.7
O=C(c1ccccc1)c1ccc2nc(-c3ccco3)c(-c3ccco3)nc2c1 | 6.4 | 58.2* | 32.2* | 31.1* | / | 14.9 | 43.3*
Cc1ccc(NS(=O)(=O)c2ccc3[nH]c(=O)oc3c2)cc1Cl | 10.2 | 47.6* | 6.9 | 4.4 | 97.9 | / | 57.5*
O=C(Oc1ccnc2cc(Cl)ccc12)N1CCOCC1 | -3.4 | 39.6* | -0.8 | 28.5 | 100.3 | 0.3 | 37.2*
Cc1ccc(N2C(=O)c3ccccc3C2C(=O)c2ccc(O)cc2O)cc1 (configuration not stated) | 0.2 | 47.2* | 9.5 | 8.5 | 106.2 | 30.1* | 5.1
O=C(CCN1C(=O)/C(=C/c2ccco2)SC1=S)Nc1ccc(C(=O)O)c(O)c1 | 6.3 | 39.8* | 10.3 | 7.2 | 89.0 | 28.4* | 17.9
O=C1c2ccc(-c3ccc(F)cc3OCc3ccccc3)cc2S(=O)(=O)c2cccc(C(=O)N3CCN(c4ncc(Cl)cc4Cl)CC3)c21 | -6.0 | 37.4* | 4.4 | 1.6 | 84.6 | / | 25.4*
CCSc1ccc2c(c1)N(CCCN1CCN(C)CC1)c1ccccc1S2 | -0.1 | 37.0* | 14.7 | 21.4 | 127.5 | / | 41.9*
CCOc1ccc(CN(C(=O)c2ccccn2)c2ccc(OC)c(Cl)c2)cc1 | 0.5 | 2.0 | -0.5 | -4.2 | 106.5 | 0.6 | /
CCOc1ccc(OCCC(=O)OCC(=O)Nc2ccc(N3CCOCC3)cc2)cc1 | -6.9 | 35.4* | 11.4 | -14.6 | 106.3 | -2.6 | 23.2
CC1(C)CC(=O)C=C(c2ccc(-c3cccc(C(N)=O)c3)cc2)C1=O | / | / | / | / | 96.8 | / | /
O=C(NCCNC(=O)c1ccc(Br)o1)c1cccnc1 | 1.9 | -0.4 | -0.6 | -0.2 | 103.3 | -1.9 | /
CN1CCN(CCCN2c3ccccc3Sc3ccc(Cl)cc32)CC1 | 0.7 | 45.0* | 8.1 | 4.7 | 107.2 | 22.8 | 41.8*
N/C(Cc1ccc([N+](=O)[O-])cc1)=N\OC(=O)c1ccc([N+](=O)[O-])cc1 | 0.8 | 20.7 | 4.4 | 7.1 | 95.5 | 0.0 | /
CC1CCCN(S(=O)(=O)c2ccc(C(=O)Nc3nnc(-c4ccco4)o3)cc2)C1 (configuration not stated) | 6.1 | 7.2 | 6.1 | 2.5 | 104.7 | 5.3 | /
C=CCSC1=N/C(=C\C=C\c2ccco2)C(=O)S1 | 6.0 | 60.7* | 13.0 | 32.8* | 99.6 | 11.2 | 18.1
O=C(Nc1ccc(S(=O)(=O)Nc2ncccn2)cc1)c1ccc(Br)cc1 | / | / | / | / | 95.2 | / | /
c1coc(-c2nc3ccccc3nc2-c2ccco2)c1 | 23.1 | 44.0* | 25.7* | 39.9* | 103.1 | 12.7 | 10.8
CCN(CC)S(=O)(=O)c1ccc2c(c1)nc(CCC(=O)O)n2C | -5.2 | 2.9 | -2.3 | -0.7 | 95.8 | 4.1 | /
O=S(=O)(Nc1ccc2c(c1)nc1n2CCN(Cc2ccccc2)C1)c1ccc(Cl)cc1 | 32.8* | 38.4* | -3.1 | 4.2 | 96.4 | -8.9 | 7.0
O=C1C(=Cc2ccc(Br)o2)C(=O)c2ccccc21 | 9.1 | 49.9* | 17.7 | 70.5* | 94.2* | 19.3 | 66.2*
Cc1cc(C)n(Cc2ccc(C(=O)N/N=C/c3ccc(-c4ccc([N+](=O)[O-])cc4)o3)o2)n1 | -2.1 | 52.1* | 4.9 | 37.7* | / | 13.2 | 46.7*
COc1ccc(Cl)cc1S(=O)(=O)N1CCC(C(=O)NCc2ccco2)CC1 | -3.1 | 4.2 | -4.9 | 11.9 | 99.5 | 4.1 | /
SMILES | PAFAH1B2 inh | pPAFAH inh | PAFAH1B3 FP inh | PAFAH2 inh | Pemphigus Ab inh | M18AAP inhibitor | pPAFAH FP conf
O=C(C[C@H]1C/C=C\CC[C@H](Cc2ccc(F)cc2)C(=O)O[C@H](c2ccccc2)CNC1=O)N[C@H](CO)Cc1ccccc1 | 4.2 | 54.8* | 12.6 | 5.8 | 101.5 | / | -2.9
COc1ccc(CCNC(=O)c2cc(-c3ccco3)nc3ccccc23)cc1 | / | 35.9* | / | / | / | -32.2 | 15.2
O=C(O)c1ccc2nc(-c3ccccc3)c(-c3ccccc3)nc2c1 | 22.0 | 6.3 | -0.4 | -1.7 | 92.9 | -3.0 | /
CNc1ncnc(Sc2nc(N)nc3nc[nH]c23)c1[N+](=O)[O-] | -1.4 | / | 2.7 | 6.2 | 115.5 | / | /
Cc1cc(C(=O)CCl)c(C)n1CCc1ccccc1 | / | 53.5* | / | / | / | 1.4 | 3.9
N=C1CCC(=N)c2c1c(O)c1ccccc1c2O | 39.3* | 63.5* | 44.3* | 69.1* | 94.9 | 14.7 | 41.0*
COc1ccc(CN2CCN(Cc3ccccc3F)CC2)cc1OC | -0.5 | 2.7 | 4.6 | -8.1 | 136.4 | 6.9 | /
O=c1c2ccccc2c(-c2cccc(C(F)(F)F)c2)nn1-c1ccccc1 | -0.6 | 20.6 | -2.1 | 4.8 | / | 6.3 | /
NC(=O)c1ccc(NC(=O)COC(=O)c2ccccc2SCC(=O)N2CCCC2)cc1 | / | / | / | / | 99.4 | / | /
N#C/C(=C\c1ccc2c(c1)OCCO2)C(=O)Nc1ccc(C(=O)O)cc1 | 0.6 | 3.9 | 2.8 | -4.0 | 96.6 | -4.7 | /
O=C(O)c1ccc(-c2ccc(/C=N/Nc3ccc([N+](=O)[O-])cc3)o2)cc1 | 5.9 | 46.7* | 10.4 | 10.4 | 6.2* | 11.1 | 38.5*
CCCCCCCCCCS(=O)(=O)N/N=C/c1ccc(O)cc1 | 3.0 | 37.7* | -4.7 | 2.6 | 99.4 | -10.4 | 43.8*
CN(CC(=O)Nc1ccc(C#N)cc1)Cc1ccc(Cl)cc1Cl | 7.3 | 2.7 | 4.3 | 4.5 | 99.7 | -21.7 | /

Source: PubChem BioAssay
